A number with no mark means an inactive call. Activity calls are given as the source filed them. Cut-off read from the data, not from the text of the source, unless noted: active = inhibition above about 42%; inactive = the rest.
Key:
[1] = StAR promoter reporter inhibitors, counter-screen for LRH-1 inverse agonist project, cell-based, luminescence, high throughput (AID 651611; in the data active = inhibition above about 28%); conditions: StAR promoter luciferase reporter counterscreen, at 3.6 µM, stronger effect = higher value
[2] = target: Nuclear receptor subfamily 5 group A member 2 (Homo sapiens) (UniProt O00482); assay: LRH-1 (NR5A2) inverse agonists, retest, confirmation, cell-based, luminescence (AID 651613); conditions: cell-based LRH-1 luciferase reporter, inverse agonism; at 3.6 µM; stronger effect = higher value;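 note: HEK293T cells co-transfected with LRH-1 and StAR promoter luciferase reporter; 0% = vehicle wells and 100% = parental cells lacking receptor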
[3] = target: Steroidogenic factor 1 (Homo sapiens) (UniProt Q13285); assay: SF1 (NR5A1) inverse agonists, counter-screen for LRH-1 inverse agonist project, cell-based, luminescence, high throughput (AID 651614; in the data active = inhibition above about 44%;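 note: cells cotransfected with StAR promoter reporter and SF1 expression vector; 0% = vehicle on cells with receptor and 100% = vehicle on cells lacking receptor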); conditions: cell-based SF1 luciferase reporter, at 3.6 µM, stronger effect = higher value
[4] = VP16 transactivation reporter inhibitors, counter-screen for LRH-1 inverse agonist project, cell-based, luminescence, high throughput (AID 651615; in the data active = inhibition above about 33%); conditions: Gal4-VP16 luciferase reporter cells, at 3.6 µM, stronger effect = higher value

Nuclear receptor subfamily 5 group A member 2 (Homo sapiens), sequence (O00482 whole entry, looked up): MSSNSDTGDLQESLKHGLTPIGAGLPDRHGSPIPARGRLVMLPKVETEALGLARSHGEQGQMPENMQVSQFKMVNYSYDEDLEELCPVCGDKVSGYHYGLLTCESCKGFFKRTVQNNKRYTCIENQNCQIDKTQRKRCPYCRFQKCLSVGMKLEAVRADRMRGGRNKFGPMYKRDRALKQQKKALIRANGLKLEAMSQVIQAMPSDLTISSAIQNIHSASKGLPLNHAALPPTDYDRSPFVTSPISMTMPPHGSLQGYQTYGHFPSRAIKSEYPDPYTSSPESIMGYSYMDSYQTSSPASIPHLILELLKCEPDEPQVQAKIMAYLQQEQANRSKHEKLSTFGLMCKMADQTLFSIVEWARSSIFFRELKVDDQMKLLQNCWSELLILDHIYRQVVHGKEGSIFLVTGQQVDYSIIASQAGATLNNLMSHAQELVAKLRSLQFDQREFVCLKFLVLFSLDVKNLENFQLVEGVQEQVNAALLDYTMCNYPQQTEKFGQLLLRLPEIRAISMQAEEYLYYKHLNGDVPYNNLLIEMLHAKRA
Steroidogenic factor 1 (Homo sapiens), sequence (Q13285 whole entry, looked up, the tested form may be a part): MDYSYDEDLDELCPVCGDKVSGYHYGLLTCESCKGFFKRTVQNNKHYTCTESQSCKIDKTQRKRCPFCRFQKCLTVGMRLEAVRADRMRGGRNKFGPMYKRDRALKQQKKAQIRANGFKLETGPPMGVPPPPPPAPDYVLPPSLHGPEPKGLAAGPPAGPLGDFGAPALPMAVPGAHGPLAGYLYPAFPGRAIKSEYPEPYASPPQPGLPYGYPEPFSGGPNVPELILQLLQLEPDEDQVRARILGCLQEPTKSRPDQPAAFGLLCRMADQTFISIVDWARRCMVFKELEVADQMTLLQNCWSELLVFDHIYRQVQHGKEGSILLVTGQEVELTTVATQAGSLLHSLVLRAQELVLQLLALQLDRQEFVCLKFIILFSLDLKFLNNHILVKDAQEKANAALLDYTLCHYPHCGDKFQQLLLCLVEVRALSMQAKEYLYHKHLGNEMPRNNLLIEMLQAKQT

SMILES | inhibition [1] | inhibition [2] | inhibition [3] | inhibition [4]
O=C(Nc1ccc(Cl)cn1)c1ccc([N+](=O)[O-])o1 | -0.66% | 51.5% (active) | 55% (active) | -20.8%
CCOC(=O)c1cccc(C2=CC(=O)CC(C)(C)C2)c1 | 1.21% | 46.3% (active) | 48.8% (active) | -12%
CC(NC(=O)c1ccco1)C(c1cccs1)N1CCN(c2ccccc2F)CC1 (centres undefined) | 3.57% | 49.3% (active) | 42.6% | 13%
Cc1ccc(-n2nnnc2-c2ccccc2Br)cc1 | 7.41% | 57.2% (active) | 52% (active) | 4.92%
CCOc1ccc(NC(=O)CSc2nc3cccnc3n2CCOC)cc1 | 21.3% | 64.4% (active) | 62.1% (active) | -10.9%
Oc1ccccc1-c1nc(NCC2CCCO2)c2ccccc2n1 (centres undefined) | 26.3% | 66.2% (active) | 58% (active) | -8%
O=C(c1ccc([N+](=O)[O-])o1)N1CCN(c2nc3c(F)cc(F)cc3s2)CC1 | -14.9% | 60.2% (active) | 60.4% (active) | -0.11%
CC(Nc1ncnc2ccccc12)c1ccccc1 (centres undefined) | 20.9% | 60.2% (active) | 67.9% (active) | 53.7% (active)
COc1ccc(C(NC(=O)C(C)C)c2ccc3cccnc3c2O)cc1 (centres undefined) | 84.5% (active) | 103% (active) | 91.8% (active) | 87.7% (active)
CCS(=O)(=O)Nc1cccc(-c2ccc3nnc(-c4cccnc4)n3n2)c1 | 21.7% | 52.1% (active) | 49.5% (active) | -31.6%
CN(C)c1ccc(S(=O)(=O)N2CCCCC2)cc1NC(=O)CCNC(=O)c1ccc(Cl)cc1 | 6.54% | 3.72% | 1.24% | -0.3%
COc1cc2c(cc1OC)C(C1C(=O)CC(C)CC1=O)N(C(=O)CCl)CC2 (centres undefined) | 19.1% | 54.1% (active) | 58.5% (active) | -19.1%
O=C(CSc1nnc(CNC(=O)c2c(F)cccc2F)o1)Nc1ccc2c(c1)OCCO2 | 9.56% | 44.6% (active) | 54.6% (active) | -8.58%
CCOc1cc(/C=C2/C(=N)N3OC(C)=CC3=NC2=O)ccc1OCCOc1ccccc1 | 5.5% | 46% (active) | 32.2% | -12.2%
O=C(Nc1ccccc1C(=O)NC1CC1)c1ccc([N+](=O)[O-])o1 | 22.3% | 62.9% (active) | 65.1% (active) | -5.35%
O=C(C[n+]1ccc(Cc2ccccc2)cc1)Nc1ccc([N+](=O)[O-])cc1Cl | 5.98% | 54.7% (active) | 45.6% (active) | 5.52%
O=[N+]([O-])c1ccc(COc2cccc(CNc3ccc(Br)cc3)c2)cc1 | 3.67% | 48.8% (active) | 37.4% | -6.59%
O=C(Nc1nc(-c2cccs2)cs1)c1ccc([N+](=O)[O-])o1 | -1.18% | 51.9% (active) | 62.9% (active) | -34.9%
O=[N+]([O-])c1cccc(-c2ccc(/C=N/NC(=S)NCc3ccco3)o2)c1 | 10.6% | 48.5% (active) | 51.2% (active) | -3.67%
O=C(NC1CCC(CC2CCC(NC(=O)C(Cl)Cl)CC2)CC1)C(Cl)Cl (centres undefined) | 6.07% | 58.2% (active) | 62% (active) | -2.2%
CC(=O)Nc1cccc(C(=O)OCC(=O)N2CCN(C(=O)COC(=O)c3cccc(NC(C)=O)c3)CC2)c1 | 21.9% | 55.5% (active) | 47.6% (active) | -10.3%
O=C(Nc1cccnc1)c1ccc([N+](=O)[O-])o1 | 27.2% | 61.9% (active) | 58.5% (active) | -15.2%
COc1ccc(CCNC(=O)c2cc(-c3ccco3)on2)cc1OC | -181% | 43.8% (active) | 50.5% (active) | -5.34%
Cc1nc2cc(N3CCCCC3)c(NC(=O)c3cccnc3)cc2c(=O)n1Cc1ccccc1 | 10.7% | 57.6% (active) | 57.2% (active) | -17%
O=C(Nc1cccc2ncccc12)c1ccc([N+](=O)[O-])o1 | 16.2% | 69.9% (active) | 64.4% (active) | -17.5%
CCN1C(=O)c2cccc3c(N)ccc1c23 | 33.4% (active) | 58.6% (active) | 46% (active) | -37.8%
